Data taken from publication PMC5540273 (PLoS ONE, 2017).

How the values were obtained:
Settings in all cases: concentration: 1 μM, replicates: in singlicate; n = 1
PAK3 = test system: PAK3
PAK4 = test system: PAK4
PAK6 = test system: PAK6
PAK7 = test system: PAK7
PCTK1 = test system: T1, PCTK1
T1 construct: gene CDK16

PCTK2 = test system: T2, PCTK2
T2 construct: gene CDK17

PCTK3 = test system: T3, PCTK3
T3 construct: gene CDK18

PDGFRA = test system: PDGFRA
PDGFRB = test system: PDGFRB
PDPK1 = test system: PDPK1
PFTAIRE2 = test system: PFTAIRE2
PFTK1 = test system: T4, PFTK1
T4 construct: gene CDK14

PHKG1 = test system: PHKG1
PHKG2 = test system: PHKG2
PIK3C2B = test system: PIK3C2B
PIK3C2G = test system: PIK3C2G
PIK3CA = test system: PIK3CA
PIK3CB = test system: PIK3CB
PIK3CD = test system: PIK3CD
PIK3CG = test system: PIK3CG
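Also: KINOMEscan kinase panel screen.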

SMILES | %Inh (PAK3) [%] | %Inh (PAK4) [%] | %Inh (PAK6) [%] | %Inh (PAK7) [%] | %Inh (PCTK1) [%] | %Inh (PCTK2) [%] | %Inh (PCTK3) [%] | %Inh (PDGFRA) [%] | %Inh (PDGFRB) [%] | %Inh (PDPK1) [%] | %Inh (PFTAIRE2) [%] | %Inh (PFTK1) [%] | %Inh (PHKG1) [%] | %Inh (PHKG2) [%] | %Inh (PIK3C2B) [%] | %Inh (PIK3C2G) [%] | %Inh (PIK3CA) [%] | %Inh (PIK3CB) [%] | %Inh (PIK3CD) [%] | %Inh (PIK3CG) [%]
CS(=O)(=O)Cc1ccc(Nc2nccc(-c3c(-c4cccc(NC(=O)C5CCCCC5)c4)nn4ncccc34)n2)cc1 [GSK350559] | 0 | 13 | 19 | 2 | 20 | 0 | 12 | 53 | 93.9 | 1 | 0 | 18 | 4 | 9 | 0 | 27 | 12 | 4 | 0 | 4
CNC(=O)c1ccc(C)c(-n2c(C)cc(OCc3ccc(F)cc3F)c(Br)c2=O)c1 | 0 | 0 | 0 | 0 | 0 | 0 | 0 | 0 | 0 | 0 | 0 | 8 | 5 | 0 | 0 | 0 | 0 | 0 | 0 | 0
O=C(Nc1n[nH]c2nc(-c3cccs3)c(Br)cc12)C1CCCC1 [SB-743341] | 0 | 0 | 9 | 0 | 46 | 54 | 56 | 32 | 74 | 0 | 9 | 20 | 2 | 12 | 0 | 5 | 5 | 61 | 0 | 0
COc1cccc(CNC(=O)NC2CCN(c3ccnc(Nc4ccc(F)cc4)n3)C2)c1 (centres unmarked) [GSK1379723] | 38 | 0 | 0 | 0 | 10 | 0 | 14 | 7 | 15 | 0 | 7 | 0 | 0 | 26 | 0 | 0 | 0 | 0 | 2 | 0
Cl.Cl.Cl.N#Cc1ccc(CCNc2nccc(-c3cccc(CN4CCNCC4)c3)n2)cc1 [GSK2137462] | 6 | 0 | 8 | 12 | 0 | 0 | 0 | 0 | 34 | 8 | 16 | 14 | 25 | 23 | 0 | 0 | 1 | 13 | 0 | 12
Cc1ccc(NC(=O)Nc2ccc(Cl)cc2)cc1-c1ccc(C(=O)Nc2ccncc2)cc1 [GSK1398472] | 21 | 0 | 0 | 0 | 5 | 0 | 0 | 10 | 99.7 | 0 | 0 | 12 | 0 | 0 | 0 | 0 | 0 | 36 | 0 | 0
COc1cccc(C2=C(Nc3cc(Cl)c(O)c(Cl)c3)C(=O)NC2=O)c1 [SB-390767] | 100 | 0 | 0 | 0 | 2 | 0 | 0 | 0 | 0 | 0 | 8 | 0 | 0 | 0 | 0 | 0 | 0 | 0 | 0 | 0
COc1ccc(CSc2nnc(-c3ccc4ncsc4c3)o2)cc1C(F)(F)F | 9 | 0 | 9 | 1 | 0 | 0 | 0 | 0 | 0 | 10 | 0 | 0 | 0 | 15 | 0 | 0 | 0 | 12 | 0 | 5
CCc1ccc(-c2ccc3c(c2)-c2n[nH]cc2S(=O)(=O)N3C)cc1 | 0 | 0 | 0 | 0 | 0 | 0 | 0 | 0 | 7 | 4 | 0 | 0 | 0 | 0 | 0 | 0 | 0 | 0 | 0 | 0
Nc1nccc(-c2c(-c3ccc(F)cc3)ncn2C2CCN(Cc3ccccc3)CC2)n1 [SB-219980] | 5 | 0 | 0 | 0 | 3 | 0 | 0 | 22 | 20 | 0 | 5 | 0 | 1 | 0 | 17 | 52 | 0 | 4 | 35 | 7
CC(C)c1ccc(O)cc1Nc1ccnc2ccc(C(F)(F)F)cc12 [GW482059] | 0 | 0 | 0 | 0 | 2 | 0 | 0 | 3 | 10 | 18 | 1 | 0 | 0 | 0 | 0 | 15 | 0 | 0 | 25 | 0
CNc1nc(-c2ccc3c(N)n[nH]c3c2)cc(N2C[C@@H](C(=O)NC3CCCCC3)OC[C@H]2C)n1 [GSK2375584] | 0 | 0 | 0 | 24 | 0 | 10 | 21 | 0 | 35 | 79 | 13 | 25 | 3 | 13 | 0 | 0 | 4 | 34 | 0 | 9
CSc1ccc(-c2nc3n(c2-c2ccncc2)CCC3)cc1 [SKF-105561] | 0 | 0 | 0 | 0 | 3 | 5 | 0 | 28 | 0 | 0 | 1 | 2 | 5 | 0 | 19 | 21 | 0 | 0 | 0 | 23
Fc1ccc(-c2nn3cccc(F)c3c2-c2ccncc2)cc1 [GW475620] | 20 | 0 | 0 | 0 | 6 | 0 | 0 | 0 | 3 | 0 | 0 | 20 | 0 | 0 | 0 | 15 | 0 | 0 | 25 | 0
Cc1ccc(NC(=O)c2ccc(Cl)cc2)cc1-c1ccc(C(=O)Nc2ccncc2)cc1 [GSK1398467] | 19 | 0 | 0 | 65 | 0 | 0 | 0 | 66 | 100 | 0 | 0 | 0 | 0 | 16 | 0 | 0 | 0 | 0 | 0 | 0
O=c1cc(N2CCOCC2)nc2n(Cc3cccc(Cl)c3Cl)c3ccccc3n12 [GSK2299009] | 42 | 0 | 21 | 12 | 8 | 8 | 20 | 0 | 51 | 0 | 29 | 19 | 7 | 3 | 0 | 0 | 7 | 97.5 | 3 | 1
Cn1cncc1-c1cc2c(Nc3ccc(OCc4ccccc4)cc3)ncnc2cn1 [GW281179] | 0 | 0 | 0 | 0 | 11 | 0 | 21 | 0 | 16 | 0 | 9 | 20 | 4 | 0 | 24 | 0 | 0 | 0 | 0 | 0
COC(=O)C(NC(=O)NC1CCN(c2ccnc(Nc3ccc(F)cc3)n2)C1)c1ccccc1 (centres unmarked) [GSK1379712] | 0 | 0 | 0 | 2 | 0 | 14 | 24 | 14 | 38 | 0 | 14 | 17 | 0 | 0 | 14 | 0 | 1 | 5 | 23 | 9
Nc1ncnc2occ(-c3ccc4c(c3)CCN4C(=O)Cc3cc(F)ccc3F)c12 [GSK2645446] | 0 | 0 | 0 | 12 | 2 | 0 | 2 | 0 | 50 | 0 | 12 | 10 | 0 | 0 | 14 | 0 | 0 | 0 | 0 | 5
